Drawing on PubChem BioAssay (NCI), this text covers growth inhibition for eight molecules.

Compounds without any hit were thinned out: in the full panel of roughly 79,000, 15% have a hit. A number with no mark means an inactive call. Calls of active or inactive are those of the source. Rule as the data show it: active = growth inhibition above about 70%; inactive = the rest.

A short description of this assay: NCI Yeast Anticancer Drug Screen. Data for the rad50EPP+ strain (AID 151).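 Also: 0% = growth of vehicle-treated control cultures.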 The settings on record: S. cerevisiae rad50 mutant strain, stronger effect = higher value. The procedure:
Growth inhibition of yeast strains with defined genetic alterations is measured as a screen for potential anti-cancer activity. Selected strains with alterations in DNA damage repair or cell cycle control were exposed to compounds and growth inhibition was measured relative to vehicle treated controls. The strain used in this assay is rad50EPP+

As for `Cc1ccc2c(c1N)C(=O)c1ccccc1C2=O`, the growth inhibition by setting is: (at 1.2 µM) 22%; (at 3.7 µM) 45%; (at 11.0 µM) 69%; (at 33.0 µM) 78% (active); (at 100.0 µM) 76% (active).
With `COC1CC(CC2CCC(C)C(C(C)C(=O)O)O2)OC2(OC(C)(C3CCC(C)(C4OC(C5OC(O)(CO)C(C)CC5C)CC4C)O3)CC2C)C1C` (stereo not given), the growth inhibition runs as follows: (at 1.2 µM) -12%; (at 3.7 µM) 0%; (at 11.0 µM) -12%; (at 33.0 µM) 40%; (at 100.0 µM) 90% (active).
As for `CC[C@]1(O)CC(OC2CC(N(C)C)C(O)C(C)O2)c2c(cc3c(c2O)C(=O)c2c(O)cccc2C3=O)[C@@H]1C(=O)OC` (stereo not given in full), the growth inhibition reads like this: (at 1.2 µM) 6%; (at 3.7 µM) 12%; (at 11.0 µM) 40%; (at 33.0 µM) 70% (active); (at 100.0 µM) 89% (active).
For `CCCCCCCCCC[Se]C#N`, in that order: 4%, 6%, 23%, 76% (active) and 97% (active).
For `CC[C@](O)(C(=O)O)c1cc2n(c(=O)c1CO)Cc1cc3ccccc3nc1-2`, in that order: 80% (active), 93% (active), 96% (active), 97% (active) and 98% (active).
On to `[N-]=[N+]=C1C(Cl)=C(Cl)C(Cl)=C1Cl`, for which the growth inhibition is 1% (at 1.2 µM); 6% (at 3.7 µM); 32% (at 11.0 µM); 83% (active) (at 33.0 µM); 98% (active) (at 100.0 µM).
For the molecule `CCOC(=O)C1C2c3ccccc3C(c3ccccc32)C1C(=O)OCC` (stereo not given), the growth inhibition is -1% (at 1.2 µM); -2% (at 3.7 µM); 2% (at 11.0 µM); -2% (at 33.0 µM); 1% (at 100.0 µM).
As for `COC(COC(=O)N1CCN(C=O)CC1)C1=C(N2CC2)C(=O)C(C)=C(N2CC2)C1=O` (stereo not given), the growth inhibition (at 1.2 µM) was -44%; the growth inhibition (at 3.7 µM) is -38%; the growth inhibition (at 11.0 µM) is -35%; the growth inhibition (at 33.0 µM) is -8%; the growth inhibition (at 100.0 µM) is -5%.
